# Active and inactive are the calls of the source. How the source made its calls: active means hit-call score of the fitted dose curve at least 0.9, where 1 is the maximum; inactive means score below 0.9.
# How the values were obtained:
# [1] = biological target: Bile acid receptor (Homo sapiens) (UniProt Q96RI1); test: ATG_IR1_CIS: Attagene CIS-FACTORIAL HepG2 Assay for human Nuclear Receptor Subfamily 1 Group H Member 4 (NR1H4), IR1 submotif (AID 2282946); details: IR1 reporter transcription, actives raise or lower the signal
# In short: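 Readout: reporter transcript levels by RT-PCR with fluorescent capillary electrophoresis, from HepG2 cells transiently transfected with multiplexed cis-regulated reporters and dosed 24 h. Gain- or loss-of-signal fitted versus DMSO negative control.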
# [2] = ATG_GRE_CIS: Attagene CIS-FACTORIAL HepG2 Assay for human Glucocorticoid Response Elements (GRE) (AID 2282947); details: HepG2 GRE cis-reporter, Attagene multiplex mRNA; actives raise or lower the signal
# In short: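 Cells (HepG2) bearing transfected cis-promoter reporter transcription units were treated with chemical for 24 hours. Reporter mRNA was measured via RT-PCR with capillary electrophoresis, and activity was fitted in both directions relative to DMSO.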
# [3] = ATG_ISRE_CIS: Attagene CIS-FACTORIAL HepG2 Assay for human Interferon Regulatory Factor 1 (IRF1) binding to an Interferon-Stimulated Response Element (ISRE) (AID 2282948); details: HepG2 ISRE cis-reporter (Attagene), mRNA transcription readout; actives raise or lower the signal
# In short: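 Signal reflects induction or loss of ISRE-linked reporter mRNA in transiently transfected HepG2 cells after a 24 h treatment, detected by fluorescent RT-PCR fragments on capillary electrophoresis and normalised to DMSO.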
# [4] = ATG_M_32_CIS: Attagene CIS-FACTORIAL HepG2 Assay for M32 Transcription Factor (Internal Marker) (AID 2282949); details: HepG2 Attagene cis-factorial M32 reporter, mRNA; actives raise or lower the signal;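 further: background control marker of the multiplexed CIS panel rather than a real target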
# In short: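 HepG2 human liver cells transiently transfected with cis-promoter-driven multiple reporter transcription units, dosed 24 h. Reporter mRNA quantified by RT-PCR, FAM-labelled primer extension, HpaI digest and capillary electrophoresis; bidirectional fit versus DMSO baseline.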
# [5] = ATG_M_06_CIS: Attagene CIS-FACTORIAL HepG2 Assay for M06 Transcription Factor (Internal Marker) (AID 2282950); details: HepG2 Attagene CIS-FACTORIAL M06 internal marker reporter; actives raise or lower the signal
# In short: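 Read-out is fluorescence of labelled reporter cDNA fragments resolved by capillary electrophoresis after RT-PCR. Cells: HepG2 carrying transfected cis-promoter reporter units, treated 24 h. Gain or loss of signal fitted relative to DMSO.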
# [6] = biological target: Hypoxia-inducible factor 1-alpha (Homo sapiens) (UniProt Q16665); test: ATG_HIF1a_CIS: Attagene CIS-FACTORIAL HepG2 Assay for human Hypoxia Inducible Factor 1 (HIF1A) (AID 2282951); details: HepG2 Attagene cis-factorial HIF1a reporter transcription; actives raise or lower the signal
# In short: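 Transient MRTU transfection of human HepG2 liver cells, 24 h compound treatment, then total RNA isolation, oligo(dT) reverse transcription, PCR amplification, fluorescent labelling and capillary electrophoresis of reporter fragments. Gain or loss relative to DMSO.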
# [7] = biological target: Hepatocyte nuclear factor 6 (Homo sapiens) (UniProt Q9UBC0); test: ATG_HNF6_CIS: Attagene CIS-FACTORIAL HepG2 Assay for human Hepatocyte Nuclear Factor 6 (HNF6) (AID 2282952); details: HepG2 Attagene cis-factorial HNF6 reporter transcription; actives raise or lower the signal
# In short: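 First, HepG2 cells were transfected with the multiplexed cis reporter library and dosed with chemical for 24 h. Next, RNA was reverse-transcribed, PCR-amplified and fluorescently labelled. Finally, HpaI-digested fragments were read by capillary electrophoresis.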
# [8] = biological target: Heat shock factor protein 1 (Homo sapiens) (UniProt Q00613); test: ATG_HSE_CIS: Attagene CIS-FACTORIAL HepG2 Assay for human Heat Shock Transcription Factor 1 (HSE) (AID 2282953); details: HepG2 HSE cis-reporter, Attagene RNA transcription; actives raise or lower the signal
# In short: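 HepG2, transient MRTU transfection, cis-promoter reporters (endogenous TF activity). 24 h compound. RNA → oligo(dT) RT → PCR → 6-FAM primer extension → HpaI cut → CE. Bidirectional fit vs DMSO.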
# [9] = ATG_MRE_CIS: Attagene CIS-FACTORIAL HepG2 Assay for human Metal Responsive Element (MRE) (AID 2282954); details: HepG2 MRE cis-reporter transcription, Attagene multiplex; actives raise or lower the signal
# In short: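 Cells were transfected with cis-promoter reporter transcription units, then dosed for 24 h. RNA was reverse-transcribed, amplified, fluorescently labelled and resolved by capillary electrophoresis, and activity was fitted in both directions relative to DMSO.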
# [10] = ATG_PBREM_CIS: Attagene CIS-FACTORIAL HepG2 Assay for human Phenobarbital-responsive Enhancer Module (PBREM) (AID 2282955); details: HepG2 PBREM cis-reporter, Attagene multiplexed transcription; actives raise or lower the signal
# In short: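 Endogenous transcription factors in human liver HepG2 cells drive a PBREM cis-element reporter, whose transcript level after 24 h treatment is quantified by RT-PCR with capillary electrophoresis; activity fitted in both directions against DMSO.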
# Sequence of Hepatocyte nuclear factor 6 (Homo sapiens) (Q9UBC0 whole entry, looked up, the tested form may be a part): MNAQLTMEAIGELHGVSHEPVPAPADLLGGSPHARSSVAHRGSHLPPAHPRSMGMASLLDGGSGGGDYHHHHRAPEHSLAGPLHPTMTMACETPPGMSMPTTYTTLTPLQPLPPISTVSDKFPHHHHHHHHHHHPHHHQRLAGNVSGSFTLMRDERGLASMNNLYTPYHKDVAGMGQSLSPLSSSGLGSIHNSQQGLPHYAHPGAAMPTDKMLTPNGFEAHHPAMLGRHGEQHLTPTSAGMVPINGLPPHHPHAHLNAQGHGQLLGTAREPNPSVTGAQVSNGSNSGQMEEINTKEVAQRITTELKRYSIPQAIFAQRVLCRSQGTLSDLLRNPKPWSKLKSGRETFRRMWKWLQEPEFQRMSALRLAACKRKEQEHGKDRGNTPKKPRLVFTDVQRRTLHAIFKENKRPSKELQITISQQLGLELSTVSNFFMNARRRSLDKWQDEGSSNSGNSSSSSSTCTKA
# Sequence of Heat shock factor protein 1 (Homo sapiens) (Q00613 whole entry, looked up): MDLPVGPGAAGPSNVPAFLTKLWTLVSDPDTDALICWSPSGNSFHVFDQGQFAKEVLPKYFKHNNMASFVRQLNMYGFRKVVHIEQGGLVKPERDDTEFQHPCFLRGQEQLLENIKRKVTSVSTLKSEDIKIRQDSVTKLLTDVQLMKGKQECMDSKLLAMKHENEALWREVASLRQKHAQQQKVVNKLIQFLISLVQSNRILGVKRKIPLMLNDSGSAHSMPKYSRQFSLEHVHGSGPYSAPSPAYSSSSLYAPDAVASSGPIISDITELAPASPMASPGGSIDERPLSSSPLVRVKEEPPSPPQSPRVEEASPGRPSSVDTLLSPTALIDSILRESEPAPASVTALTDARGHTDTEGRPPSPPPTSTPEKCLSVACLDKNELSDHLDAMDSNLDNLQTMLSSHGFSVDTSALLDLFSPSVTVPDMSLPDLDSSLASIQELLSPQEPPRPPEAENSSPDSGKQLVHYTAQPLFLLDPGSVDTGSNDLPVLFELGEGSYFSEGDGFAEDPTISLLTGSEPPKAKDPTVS
# Sequence of Hypoxia-inducible factor 1-alpha (Homo sapiens) (Q16665 whole entry, looked up, the tested form may be a part): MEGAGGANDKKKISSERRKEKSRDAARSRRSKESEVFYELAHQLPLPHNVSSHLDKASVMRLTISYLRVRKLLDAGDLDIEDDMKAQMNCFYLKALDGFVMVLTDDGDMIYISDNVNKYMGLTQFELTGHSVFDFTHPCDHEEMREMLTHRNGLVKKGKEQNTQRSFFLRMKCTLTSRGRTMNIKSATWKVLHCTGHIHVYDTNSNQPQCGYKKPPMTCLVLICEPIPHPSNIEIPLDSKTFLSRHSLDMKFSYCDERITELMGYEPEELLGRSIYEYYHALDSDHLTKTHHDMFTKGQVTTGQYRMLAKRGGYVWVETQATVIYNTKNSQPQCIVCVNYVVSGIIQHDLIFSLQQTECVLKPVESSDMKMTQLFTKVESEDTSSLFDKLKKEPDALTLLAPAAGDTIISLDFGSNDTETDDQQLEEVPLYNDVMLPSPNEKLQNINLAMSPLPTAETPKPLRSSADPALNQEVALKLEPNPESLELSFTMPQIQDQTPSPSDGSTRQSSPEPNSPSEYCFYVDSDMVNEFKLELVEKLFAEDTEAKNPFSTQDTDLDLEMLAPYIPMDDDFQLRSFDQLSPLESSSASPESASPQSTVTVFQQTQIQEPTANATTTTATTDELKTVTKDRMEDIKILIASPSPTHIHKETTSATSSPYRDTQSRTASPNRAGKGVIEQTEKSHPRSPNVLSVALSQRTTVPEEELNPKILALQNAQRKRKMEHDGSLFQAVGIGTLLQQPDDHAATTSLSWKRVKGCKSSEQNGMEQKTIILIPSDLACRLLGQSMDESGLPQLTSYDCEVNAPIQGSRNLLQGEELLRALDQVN
# Sequence of Bile acid receptor (Homo sapiens) (Q96RI1 whole entry, looked up): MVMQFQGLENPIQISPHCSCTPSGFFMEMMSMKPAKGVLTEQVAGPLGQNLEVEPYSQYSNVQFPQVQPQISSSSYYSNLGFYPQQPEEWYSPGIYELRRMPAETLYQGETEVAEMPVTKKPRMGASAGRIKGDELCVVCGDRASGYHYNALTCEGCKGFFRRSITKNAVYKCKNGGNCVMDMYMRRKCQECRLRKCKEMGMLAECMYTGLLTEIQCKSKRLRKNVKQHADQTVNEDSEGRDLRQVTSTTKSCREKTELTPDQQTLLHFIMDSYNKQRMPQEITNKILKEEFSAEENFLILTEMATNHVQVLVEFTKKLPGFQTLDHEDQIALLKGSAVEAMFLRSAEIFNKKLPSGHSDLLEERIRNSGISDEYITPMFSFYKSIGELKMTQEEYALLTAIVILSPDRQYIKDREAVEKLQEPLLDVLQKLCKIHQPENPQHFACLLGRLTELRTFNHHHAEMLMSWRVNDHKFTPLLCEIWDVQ
Compound,outcome [1],outcome [2],outcome [3],outcome [4],outcome [5],AC50 [6],outcome [7],outcome [8],outcome [9],AC50 [3],AC50 [8],AC50 [9],outcome [10],outcome [6],AC50 [1],AC50 [7]
OCCCCC(O)CO (configuration not stated),inactive,inactive,inactive,inactive,inactive,23.2 µM (active),inactive,inactive,inactive,–,–,–,–,–,–,–
CCc1cc(Cc2cc(CC)cc(C(C)(C)C)c2O)c(O)c(C(C)(C)C)c1,inactive,inactive,–,inactive,inactive,16.7 µM (active),inactive,–,–,17.4 µM (active),18.5 µM (active),18.1 µM (active),inactive,–,–,–
CS(C)=O,inactive,inactive,inactive,inactive,inactive,–,inactive,inactive,inactive,–,–,–,–,inactive,–,–
CC1C2CC(CC2C2CCCC(O)C2)C1(C)C (configuration not stated),inactive,inactive,inactive,inactive,inactive,–,inactive,inactive,inactive,–,–,–,–,inactive,–,–
CC(=O)Nc1ccc(C(=O)CCl)cc1,–,inactive,–,inactive,inactive,–,inactive,inactive,–,6.86 µM (active),–,16.1 µM (active),–,inactive,33.4 µM (active),–
Cc1ccc(S(N)(=O)=O)cc1,inactive,inactive,inactive,inactive,inactive,–,inactive,inactive,inactive,–,–,–,–,inactive,–,–
CCNCCO,inactive,inactive,inactive,inactive,inactive,–,inactive,inactive,inactive,–,–,–,–,inactive,–,–
Cc1c(Cl)cccc1[N+](=O)[O-],inactive,inactive,inactive,inactive,inactive,–,inactive,inactive,inactive,–,–,–,–,inactive,–,–
C1=CC2C3C=CC(C3)C2C1 (configuration not stated),inactive,inactive,inactive,inactive,inactive,–,inactive,inactive,inactive,–,–,–,inactive,inactive,–,–
CC1=C(Br)C(=O)C(Br)=C/C1=C(/c1ccccc1S(=O)(=O)O)c1cc(Br)c(O)c(Br)c1C,inactive,inactive,inactive,inactive,inactive,–,inactive,inactive,inactive,–,–,–,inactive,inactive,–,–
[Cl][Au]([Cl])[Cl],inactive,inactive,inactive,inactive,inactive,–,inactive,inactive,–,–,–,–,–,inactive,–,–
CCCCCCCCCCCCS(=O)(=O)Cl,inactive,inactive,inactive,inactive,inactive,–,inactive,inactive,inactive,–,–,–,inactive,inactive,–,–
Cc1ccc(C)o1,inactive,inactive,inactive,inactive,inactive,–,inactive,inactive,inactive,–,–,–,inactive,inactive,–,–
C/C=C(\C)C(=O)OCCc1ccccc1,inactive,inactive,inactive,inactive,inactive,–,inactive,inactive,inactive,–,–,–,inactive,inactive,–,–
CC(C)(C)c1ccc(C(=O)O)cc1,inactive,inactive,inactive,inactive,inactive,–,inactive,inactive,–,–,–,–,–,inactive,–,–
CC1(C)C(=O)N(Cl)C(=O)N1Br,inactive,inactive,inactive,inactive,inactive,–,inactive,inactive,inactive,–,–,–,inactive,inactive,–,–
O=C(CC(=O)c1ccccc1)c1ccccc1,inactive,inactive,–,inactive,inactive,33.5 µM (active),–,–,–,95.9 µM (active),145 µM (active),–,–,–,–,145 µM (active)
CCCCCc1ccco1,–,inactive,inactive,inactive,inactive,–,inactive,–,inactive,–,115 µM (active),–,inactive,inactive,105 µM (active),–
COC(C)(C)CCCC(C)CC=O (configuration not stated),inactive,inactive,inactive,inactive,inactive,–,inactive,inactive,inactive,–,–,–,inactive,inactive,–,–
Cc1cc(C)nc(NS(=O)(=O)c2ccc(N)cc2)n1,inactive,inactive,inactive,inactive,inactive,–,inactive,inactive,inactive,–,–,–,inactive,inactive,–,–
CC[N+](C)(CC)CC,inactive,inactive,inactive,inactive,inactive,–,inactive,inactive,inactive,–,–,–,inactive,inactive,–,–
CC1(C)C2=CCCC(C)(C)[C@]23CC[C@H]1C3,inactive,inactive,inactive,inactive,inactive,–,inactive,inactive,–,–,–,100 µM (active),inactive,inactive,–,–
Clc1cc(Cl)c(-c2c(Cl)c(Cl)cc(Cl)c2Cl)cc1Cl,inactive,inactive,inactive,inactive,inactive,–,inactive,inactive,–,–,–,29.1 µM (active),–,inactive,–,–
CC(C)C[C@H](NC(=O)OCC1c2ccccc2-c2ccccc21)C(=O)O,inactive,inactive,inactive,inactive,inactive,–,inactive,inactive,inactive,–,–,–,inactive,inactive,–,–
CCc1ccc(O)c(OC)c1,inactive,inactive,inactive,inactive,inactive,–,inactive,inactive,inactive,–,–,–,inactive,inactive,–,–
CCCCCCC(C)Nc1ccc(Nc2ccccc2)cc1 (configuration not stated),inactive,inactive,inactive,inactive,inactive,–,inactive,–,–,–,60.8 µM (active),48.9 µM (active),–,inactive,–,–

Compound,outcome [1],outcome [2],outcome [3],outcome [4],outcome [5],AC50 [6],outcome [7],outcome [8],outcome [9],AC50 [3],AC50 [8],AC50 [9],outcome [10],outcome [6],AC50 [1],AC50 [7]
CC(C)(C)OC(=O)c1ccc(O)cc1,inactive,inactive,inactive,inactive,inactive,–,inactive,–,–,–,159 µM (active),100 µM (active),inactive,inactive,–,–
O=C(Nc1ccc([N+](=O)[O-])cc1)Nc1ccc([N+](=O)[O-])cc1 (tested in a mixture with another compound),inactive,inactive,inactive,inactive,inactive,–,inactive,inactive,inactive,–,–,–,–,inactive,–,–
COc1ccc(OC)c(N=Nc2c(O)ccc3ccccc23)c1,inactive,inactive,inactive,inactive,inactive,–,inactive,inactive,inactive,–,–,–,inactive,inactive,–,–
O=CCc1ccccc1,inactive,inactive,inactive,inactive,inactive,–,inactive,inactive,inactive,–,–,–,inactive,inactive,–,–
FC(F)(F)COCC(F)(F)F,inactive,inactive,inactive,inactive,inactive,–,inactive,inactive,inactive,–,–,–,inactive,inactive,–,–
CCCC(C)C(O)CC (configuration not stated),inactive,inactive,inactive,inactive,inactive,–,inactive,inactive,inactive,–,–,–,–,inactive,–,–
Cc1ncc[nH]1,inactive,inactive,inactive,inactive,inactive,–,inactive,inactive,inactive,–,–,–,–,inactive,–,–
CC(=O)c1c(C)c([N+](=O)[O-])c(C(C)(C)C)c([N+](=O)[O-])c1C,inactive,inactive,inactive,inactive,inactive,–,inactive,inactive,–,–,–,11.5 µM (active),inactive,inactive,–,–
COc1ccc(N)c([N+](=O)[O-])c1,inactive,inactive,inactive,inactive,inactive,–,inactive,inactive,inactive,–,–,–,inactive,inactive,–,–
COc1cc(C(C)C)ccc1C,inactive,inactive,inactive,inactive,inactive,–,inactive,inactive,inactive,–,–,–,inactive,inactive,–,–
CCc1cc(C(C)(C)C)c(O)c(C(C)(C)C)c1,inactive,inactive,inactive,inactive,inactive,–,inactive,inactive,inactive,–,–,–,inactive,inactive,–,–
Nc1ccccc1[N+](=O)[O-],inactive,inactive,inactive,inactive,inactive,–,inactive,inactive,inactive,–,–,–,–,inactive,–,–
C=Cc1ccncc1,inactive,inactive,–,inactive,inactive,–,–,–,–,55.9 µM (active),75.8 µM (active),28.2 µM (active),inactive,inactive,–,33.9 µM (active)
CCCCCCOCCOCCO,inactive,inactive,inactive,inactive,inactive,–,inactive,–,inactive,–,–,–,–,inactive,–,–
CCCC[P+](CCCC)(CCCC)CCCC,inactive,inactive,inactive,inactive,inactive,–,inactive,inactive,inactive,–,–,–,inactive,inactive,–,–
ClC(c1ccccc1)(c1ccccc1)c1ccccc1,inactive,inactive,inactive,inactive,inactive,–,inactive,–,–,–,–,–,inactive,inactive,–,–
NC1CCCCC1N (configuration not stated),inactive,inactive,inactive,inactive,inactive,–,inactive,inactive,inactive,–,–,–,inactive,inactive,–,–
CCCCCCC(O)CCCCCCCCCCC(=O)O (configuration not stated),inactive,inactive,inactive,inactive,inactive,–,inactive,inactive,–,–,–,–,inactive,inactive,–,–
CCC(C)S (configuration not stated),inactive,inactive,inactive,inactive,inactive,–,inactive,inactive,inactive,–,–,–,inactive,inactive,–,–
CCCCCCCCCCCCCCN(CCO)CCO,inactive,inactive,inactive,inactive,inactive,–,inactive,inactive,–,–,–,–,inactive,inactive,–,–
CN(C)C(=S)SC(=S)N(C)C,inactive,inactive,inactive,inactive,inactive,–,inactive,inactive,–,–,–,100 µM (active),inactive,inactive,–,–
C1CCOC1,inactive,inactive,inactive,inactive,inactive,–,inactive,inactive,inactive,–,–,–,inactive,inactive,–,–
CC(=O)O[C@H]1C[C@@H]2CC[C@@]1(C)C2(C)C,inactive,inactive,inactive,inactive,inactive,–,inactive,inactive,–,–,–,–,inactive,inactive,–,–
CC(=O)CC(=O)Nc1ccc(C)cc1C,inactive,inactive,inactive,inactive,inactive,–,inactive,–,inactive,–,–,–,inactive,inactive,–,–
COc1cccc(OC)c1O,inactive,inactive,inactive,inactive,inactive,–,inactive,–,inactive,–,–,–,inactive,inactive,–,–
